# From PubChem BioAssay AID588726 (The Scripps Research Institute Molecular Screening Center, 2011)
# Screen size: about 360,000 compounds; about 8,200 (2.3%) were called active. The full list was thinned out, with actives kept by preference. Values without a mark were called inactive. No stated cut-off is given here; in the data, active means inhibition above about 27%; inactive means the rest.
# Target: Fructose-bisphosphate aldolase (Mycobacterium tuberculosis (strain ATCC 25618 / H37Rv)) (UniProt P9WQA3)
# Sequence (P9WQA3 whole entry, looked up): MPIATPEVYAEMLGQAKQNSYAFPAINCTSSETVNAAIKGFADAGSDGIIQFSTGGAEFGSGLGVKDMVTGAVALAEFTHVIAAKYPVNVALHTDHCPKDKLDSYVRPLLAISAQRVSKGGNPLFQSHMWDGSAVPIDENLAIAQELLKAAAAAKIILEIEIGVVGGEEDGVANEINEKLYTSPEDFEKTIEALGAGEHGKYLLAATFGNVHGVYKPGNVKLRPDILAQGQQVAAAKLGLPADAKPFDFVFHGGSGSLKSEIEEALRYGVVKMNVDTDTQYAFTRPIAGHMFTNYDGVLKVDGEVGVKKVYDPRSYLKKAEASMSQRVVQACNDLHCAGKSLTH
# Test: M. tuberculosis aldolase activity blockers – biochemical, fluorescence, strain H37Rv, primary screen (AID 588726);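 further: 0% = vehicle and 100% = reference inhibitor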
# Conditions: purified M. tuberculosis FBA, fluorescence read-out, at 1 µM, active compounds read high
row,Structure (SMILES),inhibition
1,CN1OC[C@@H]2CN(C(=O)C(C)(C)C)[C@H](c3ccc(-n4ccnc4)cc3)C[C@@H]21,3.11%
2,COCCCNC(=O)CC1C[C@H](C(=O)N2CCCCC2)[C@@]2(CCc3ccccc3)c3[nH]c4ccccc4c3CCN2C1=O (some centres undefined),0.45%
3,CCOCCCNC(=O)c1cn(CC(C)C)c(=O)c2c1c1ccccc1n2C,25.3%
4,COCC(=O)N(C)[C@H]1C[C@H]2c3cc(Oc4ccccc4C)ccc3CCN2C(=O)[C@H]1[C@H](C)O,0.95%
5,NC(=O)Cc1ccc2sc(-c3ccccc3)nc2c1,5.06%
6,COc1cccc(Cn2cnc3c([N+](=O)[O-])c(C)c(C)cc32)c1,-3.25%
7,O=C(NC1CCCC1)C(c1c(F)cccc1Cl)N(C(=O)c1csnn1)C1CC1 (centres undefined),-1.18%
8,O=C(Nc1ccc([N+](=O)[O-])cc1)C1(c2ccccc2)CCOCC1,-1.46%
9,N=c1ccn(CC(=O)NC(N)=O)c2ccccc12,0%
10,CCCNC(=S)NC1CC2CCCC(C1)N2CC(C)C (centres undefined),0.49%
11,COc1cc2c(cc1OC)C(C(C)C)=NC(C)(C)C2,140% (active)
12,Cc1noc(C)c1-c1ccc2ncnc(NC(C)c3ccco3)c2c1 (centres undefined),8.84%
13,N#CC1(Nc2ccc(-c3ccc(Cl)cc3)cc2)CCCC1,-1.27%
14,COC(=O)c1cc2n(n1)CCCNC2=O,3.15%
15,COc1cccc(NC(=O)[C@H](Cc2c[nH]c3ccccc23)NC(=O)[C@@H]2Cc3ccccc3CN2)c1,10.6%
16,C=CCNC(=O)c1ccc2c3n(nc2c1)-c1ccc(C)cc1CO3,46.8% (active)
17,CSCC(=O)N1CCCC(C(=O)c2cc(F)ccc2F)C1 (centres undefined),-1.12%
18,CCn1c(=N)c(C(=O)NCCCOC)cc2c(=O)n3cccc(C)c3nc21,"661% [above what the read-out allows, likely interference] (active)"
19,COc1cccc(C(=O)N/N=C(\C)c2cccc(NC(=O)c3ccc(F)cc3)c2)c1OC,-1.27%
20,COc1cc(OC)cc(-c2c(-c3cccs3)c3cc(-c4ccc(OC)nc4)ccc3n2C)c1,1.28%
21,Cc1ccc(CCNC(=O)c2ccc3nc4ccccc4c(=O)n3c2)cc1,12.9%
22,CN(Cc1ccccc1Cl)C(=O)C1CCC(=O)N(CCc2cccc(F)c2)C1 (centres undefined),-0.04%
23,CCC(=O)Nc1ccc(-c2ccc(N3CCCCC3)nn2)cc1,4.9%
24,CC(C)C1Nc2c(C(=O)O)cccc2C(Nc2ccccc2C(=O)O)C1(C)C (centres undefined),107% (active)
